Test results published in PubChem BioAssay (EPA / NIEHS).
Several values for one entry are separate records, joined by “and”; a condition that tells them apart may be missing. Identical values can stand only once. Inconclusive results are not listed. Some compounds were tested as several samples or in several runs, with calls that do not always agree. Activity calls are given as the source filed them. The calls were made as follows, unless noted: active = hit-call score of the fitted dose curve at least 0.9, where 1 is the maximum; inactive = score below 0.9.

Columns and labels:
[1] = read-out: Interleukin-1 alpha (IL1a), IL1A (gene 3552); assay: BSK_IMphg_IL1a: BioMAP Diversity Plus: IMphg Assay for Interleukin-1 alpha (IL1a) Biomarker Activity (AID 2284290); conditions: primary human endothelial cells with macrophages
How it was run: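 IL-1α is quantified by ELISA at 24 h in the endothelial/macrophage IMphg co-culture, with gain of signal fitted relative to DMSO. Parallel SRB total-protein staining flags overt toxicity.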

[2] = read-out: E-selectin (Homo sapiens) (UniProt P16581); assay: BSK_IMphg_ESelectin: BioMAP Diversity Plus: IMphg Assay for Eselectin Biomarker Activity (AID 2284291); conditions: primary human endothelial cells with macrophages
How it was run: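 Analysed against DMSO baseline in the positive fitting direction, this endpoint is an ELISA read of E-selectin. It comes from human venular endothelial cells co-cultured with macrophages, sampled 24 h post-dose.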

[3] = BSK_IMphg_SRB: Viability Assessment in the BioMAP Diversity Plus: IMphg Assay (AID 2284292); conditions: primary human endothelial cells with macrophages;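 also: measured one day after compound addition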
How it was run: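 SRB viability endpoint: cultures of human endothelial cells plus macrophages fixed with 10% TCA, stained with 0.1% SRB, read at 560 nm 24 h post-dosing. Only gain-of-signal fitted, relative to DMSO.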

[4] = read-out: Macrophage colony-stimulating factor (MCSF), CSF1 (gene 1435); assay: BSK_IMphg_MCSF: BioMAP Diversity Plus: IMphg Assay for Macrophage colony-stimulating factor (MCSF) Biomarker Activity (AID 2284293); conditions: primary human endothelial cells with macrophages
How it was run: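 M-CSF was measured by ELISA in human venular endothelial cell/macrophage co-cultures dosed for 24 hours. Sulforhodamine B staining of parallel cultures assessed cytotoxicity; data fitted against DMSO baseline.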

[5] = read-out: Interleukin-10 (IL10), IL10 (gene 3586); assay: BSK_IMphg_IL10: BioMAP Diversity Plus: IMphg Assay for Interleukin-10 (IL10) Biomarker Activity (AID 2284294); conditions: primary human endothelial cells with macrophages
How it was run: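 IL-10 read by ELISA after 24 h chemical exposure of primary human venular endothelial cell/macrophage cocultures, with DMSO as baseline. Parallel SRB staining (560 nm) gauged overt cytotoxicity.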

[6] = BSK_IMphg_SRB.Mphg: Macrophage Viability Assessment in the BioMAP Diversity Plus: IMphg Assay (AID 2284295); conditions: primary human endothelial cells with macrophages
How it was run: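 Cytotoxicity read-out: parallel cultures fixed with 10% TCA, stained with 0.1% sulforhodamine B, read at 560 nm. System combines venular endothelium and macrophages; sampled 24 h post-dosing, fitted positively relative to DMSO control.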

[7] = read-out: Thrombomodulin, THBD (gene 7056); assay: BSK_LPS_Thrombomodulin: BioMAP Diversity Plus: LPS Assay for Thrombomodulin Biomarker Activity (AID 2284296); conditions: primary human HUVEC with PBMC
How it was run: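 Thrombomodulin on the surface of LPS-activated endothelial/PBMC co-cultures was quantified by ELISA at 24 hours post-dosing, with DMSO as baseline. Parallel SRB total-protein staining flagged overt cytotoxicity.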

CD69, CD69 (gene 969) = assay: BSK_LPS_CD69: BioMAP Diversity Plus: LPS Assay for CD69 Biomarker Activity (AID 2284303); conditions: primary human HUVEC with PBMC
How it was run: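 CD69 surface levels were read by ELISA after 24 h chemical treatment of an LPS-stimulated HUVEC plus PBMC co-culture; positive-direction fit against DMSO vehicle.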

[8] = VALA_TUBHUV_Agonist_CellCount: Viability Assessment in the VALA Sciences human Umbilical Vein Endothelial Tubule Formation (TUBHUV) Agonism Assay (AID 2284309; active = hit-call score of the fitted dose curve at least 0.9, where 1 is the maximum)
How it was run: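 Viability endpoint by fluorescent imaging of fixed nuclear/CD31-stained HUVEC–HDF co-cultures. Readout is cell count, fitted upward against 0.1% DMSO. Compound exposure was 72 h in 10 ng/ml VEGF, after 3-day co-culture priming.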

[9] = IUF_NPC2c_oligodendrocyte_migration_120hr: Leibniz Research Institute for Environmental Medicine (IUF) 120-hour Neural Progenitor Cell Migration Assay for Oligodendrocyte Migration (NPC2c) (AID 2284297);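 also: O4-positive oligodendrocyte migration distance divided by radial glia migration distance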
How it was run: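 Primary hNPC spheres migrating on extracellular matrix, exposed five days to a 7-point dilution series with solvent control. Oligodendrocyte migration was scored by high-content imaging of O4 immunostaining and expressed relative to radial glia distance.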

[10] = IUF_NPC2a_radial_glia_migration_120hr: Leibniz Research Institute for Environmental Medicine (IUF) 120-hour Neural Progenitor Cell Migration Assay for Radial Glia Migration (NPC2a) (AID 2284298)
How it was run: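 In this multiplexed test, fetal hNPC spheres migrate radially on poly-D-lysine/laminin in N2 medium (37C, 5% CO2, pH 7.2-7.6) under continuous compound exposure over five days. Migration is scored at 120 h from automated Hoechst nuclear imaging.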

[11] = IUF_NPC2a_radial_glia_migration_72hr: Leibniz Research Institute for Environmental Medicine (IUF) 72-hour Neural Progenitor Cell Migration Assay for Radial Glia Migration (NPC2a) (AID 2284299)
How it was run: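 Readout: mean of four manual brightfield measurements of radial glia migration distance (um) at 72 h. hNPC spheres (0.3 mm) exposed to 7 compound concentrations plus solvent control on PDL/laminin, 37C, 5% CO2; activity fitted relative to DMSO.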

[12] = IUF_NPC2b_neuronal_migration_120hr: Leibniz Research Institute for Environmental Medicine (IUF) 120-hour Neural Progenitor Cell Migration Assay for Neuron Migration (NPC2b) (AID 2284300)
How it was run: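 Neurons identified by TUBB3 immunostaining and Hoechst nuclei; migration distance measured automatically on fixed wells at 120 h, normalized to glia migration. Exposure spanned five days of differentiation in N2 medium, seven test concentrations.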

[13] = IUF_NPC3_neuronal_differentiation_120hr: Leibniz Research Institute for Environmental Medicine (IUF) 120-hour Neuronal Differentiation Assay (NPC3) (AID 2284301)
How it was run: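 Neuronal differentiation of primary human neural progenitors measured by high-content imaging: percent TUBB3+ of Hoechst+ nuclei within migrated area at 120 h, seven-point serial dilution plus solvent control, gain or loss relative to DMSO.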

[14] = IUF_NPC4_neurite_length_120hr: Leibniz Research Institute for Environmental Medicine (IUF) 120-hour Neuronal Morphology Assay for Neurite Length (NPC4) (AID 2284302)
How it was run: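 Neurons from differentiating human fetal neural progenitor spheres are scored for average neurite length after five days of compound exposure. Fitting uses DMSO as negative control.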

[15] = IUF_NPC5_oligodendrocyte_differentiation_120hr: Leibniz Research Institute for Environmental Medicine (IUF) 120-hour Oligodendrocyte Differentiation Assay (NPC5) (AID 2284304; active = hit-call score of the fitted dose curve at least 0.9, where 1 is the maximum;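 also: primary human fetal neural progenitor spheres plated to migrate and differentiate; share of O4-positive cells among Hoechst nuclei found by CNN image analysis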)
How it was run: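 Human primary NPC neurospheres migrating and differentiating on laminin for 120 h under continuous compound exposure (serial dilution, solvent control). Endpoint: percent O4+ oligodendrocytes among Hoechst nuclei, detected by CNN image analysis, with DMSO as negative control.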

[16] = IUF_NPC4_neurite_area_120hr: Leibniz Research Institute for Environmental Medicine (IUF) 120-hour Neuronal Morphology Assay for Neurite Area (NPC4) (AID 2284305; active = hit-call score of the fitted dose curve at least 0.9, where 1 is the maximum)
How it was run: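 Endpoint at 120 h: automated imaging of TUBB3/Hoechst-stained differentiating human neural progenitor spheres, neurite area per neuron from skeletonization. DMSO solvent control, not above 0.1%, set the baseline; medium was half-replaced on day 3.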

[17] = IUF_NPC2-5_cytotoxicity_72hr: Cytotoxicity Assessment at 72 hours in the Leibniz Research Institute for Environmental Medicine (IUF) Neural Progenitor Cell Migration and Differentiation Assay for Cytotoxicity (NPC2-5) (AID 2284306; active = hit-call score of the fitted dose curve at least 0.9, where 1 is the maximum;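 also: LDH release into supernatant measured by resorufin fluorescence marking membrane damage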)
How it was run: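 Primary human neural progenitor spheres migrate and differentiate on laminin. Compound is present from the start of differentiation, with DMSO kept at or below 0.1%. At 72 h, supernatant LDH is quantified fluorometrically, with values fitted in the positive direction.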

[18] = IUF_NPC2-5_cytotoxicity_120hr: Cytotoxicity Assessment at 120 hours in the Leibniz Research Institute for Environmental Medicine (IUF) Neural Progenitor Cell Migration and Differentiation Assay (NPC2-5) (AID 2284307; active = hit-call score of the fitted dose curve at least 0.9, where 1 is the maximum)
How it was run: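 Fluorescence (RFU) from LDH-driven resazurin reduction in medium supernatants measured loss of membrane integrity after 120 h of compound exposure of differentiating primary human neural progenitor spheres on an extracellular matrix.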

[19] = IUF_NPC2-5_cell_number_120hr: Cell Number Assessment at 120 hours in the Leibniz Research Institute for Environmental Medicine (IUF) Neural Progenitor Cell Migration and Differentiation Assay (NPC2-5) (AID 2284308);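 also: count of Hoechst-stained nuclei in migration zone around plated human neural progenitor spheres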
How it was run: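 Cell number is taken as all Hoechst-positive nuclei detected in the area into which cells migrate out of the sphere, scored at 120 h and referenced to DMSO solvent control, which was kept at no more than 0.1%.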

Measured: AC50

Sequence of E-selectin (Homo sapiens) (P16581 whole entry, looked up): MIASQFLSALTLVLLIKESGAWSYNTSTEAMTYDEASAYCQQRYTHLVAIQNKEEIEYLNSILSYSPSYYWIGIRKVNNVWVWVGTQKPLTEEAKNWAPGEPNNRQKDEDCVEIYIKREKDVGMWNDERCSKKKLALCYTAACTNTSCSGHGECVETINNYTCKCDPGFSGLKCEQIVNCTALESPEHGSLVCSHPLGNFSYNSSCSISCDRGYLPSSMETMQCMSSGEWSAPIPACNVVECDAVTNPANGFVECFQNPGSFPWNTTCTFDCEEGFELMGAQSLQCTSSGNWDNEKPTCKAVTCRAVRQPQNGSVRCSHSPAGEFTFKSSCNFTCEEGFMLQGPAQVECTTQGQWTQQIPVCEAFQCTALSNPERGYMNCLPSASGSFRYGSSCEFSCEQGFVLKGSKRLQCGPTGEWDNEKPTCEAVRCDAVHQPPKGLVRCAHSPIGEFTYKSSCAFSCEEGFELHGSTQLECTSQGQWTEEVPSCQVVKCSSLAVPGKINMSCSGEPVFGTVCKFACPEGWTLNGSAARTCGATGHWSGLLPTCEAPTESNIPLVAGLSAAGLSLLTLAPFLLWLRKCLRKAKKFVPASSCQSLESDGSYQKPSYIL

OCCC(F)(F)C(F)(F)C(F)(F)C(F)(F)C(F)(F)C(F)(F)C(F)(F)C(F)(F)F
active: [1] 39.6 µM | [2] 47.2 µM and 49.9 µM | [3] 50.5 µM and 49.1 µM | [4] 30 µM | [5] 39 µM and 32.8 µM | [6] 46.7 µM and 47.4 µM | [7] 347 nM | CD69, CD69 (gene 969) 30 µM and 2.1 µM
inactive: [1] | [4] | [7]

CCCCCCCCCCCCc1ccccc1S(=O)(=O)O
active: [8] 1.98 µM

C[C@@H]1C[C@H]2[C@@H]3CCC4=CC(=O)C=C[C@]4(C)[C@@]3(F)[C@@H](O)C[C@]2(C)[C@@]1(O)C(=O)COP(=O)(O)O
inactive: [1] | [3] | [4] | [6] | [7] | CD69, CD69 (gene 969)
active: [1] 3.58 µM | [2] 580 nM and 1.5 µM | [5] 954 nM and 1.38 µM | [6] 4.66 µM

NCC(F)(F)C(F)(F)C(F)(F)C(F)(F)C(F)(F)C(F)(F)C(F)(F)F
active: [6] 0.22 µM
inactive: [1] | [2] | [3] | [4] | [5] | [6] | [7] | CD69, CD69 (gene 969)

CC#C[C@]1(O)CC[C@H]2[C@@H]3CCC4=CC(=O)CCC4=C3[C@@H](c3ccc(N(C)C)cc3)C[C@@]21C
inactive: [9] | [10] | [11] | [12] | [13] | [14] | [15] | [16] | [17] | [18] | [19]

FC(F)(I)C(F)(F)C(F)(F)C(F)(F)C(F)(F)C(F)(F)I
active: [1] 30 µM and 22.7 µM and 39.1 µM | [2] 46.1 µM [middle of 5 runs] | [3] 43.5 µM [middle of 5 runs] | [4] 44.4 µM [middle of 5 runs] | [5] 33.9 µM [middle of 5 runs] | [6] 12.6 µM [middle of 5 runs] | [7] 14.6 µM and 23.5 µM | CD69, CD69 (gene 969) 4.49 µM and 40.5 µM and 53.2 µM
inactive: [1] | [7] | CD69, CD69 (gene 969)

O=C(O)Cc1cc(I)c(Oc2cc(I)c(O)c(I)c2)c(I)c1
inactive: [8]

OCCC(F)(F)C(F)(F)C(F)(F)C(F)(F)C(F)(F)C(F)(F)F
inactive: [1] | [2] | [3] | [4] | [5] | [6] | [7] | CD69, CD69 (gene 969)
active: [2] 55.2 µM | [6] 39.8 µM

CN1CCC[C@H]1c1cccnc1
inactive: [9] | [10] | [11] | [12] | [13] | [14] | [15] | [16] | [17] | [18] | [19]

CC1=C(/C=C/C(C)=C/C=C/C(C)=C/C(=O)O)C(C)(C)CCC1
active: [10] 1.74 µM
inactive: [9] | [11] | [12] | [13] | [14] | [15] | [16] | [17] | [18] | [19]

C=C(C)C(=O)OCCC(F)(F)C(F)(F)C(F)(F)C(F)(F)C(F)(F)C(F)(F)F
inactive: [1] | [2] | [3] | [4] | [5] | [6] | [7] | CD69, CD69 (gene 969)
